Reference: PubChem BioAssay AID623911 (Vanderbilt High Throughput Screening Facility, 2012)
The campaign covered roughly 2,100 compounds. About 770 (37%) were called active. Some of the results follow. A number with no mark means an inactive call.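 The calls were made as follows: active = by-eye trace score of 1 for enhancers or -1 for inhibitors, so actives lie on both sides (some results past the limit were not filed as active); inactive = score 0, or 3 fluorescent, or 4 baseline rise.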

These compounds were tested against G protein-activated inward rectifier potassium channel 2 (Homo sapiens) + G protein-activated inward rectifier potassium channel 1 (Homo sapiens) (UniProt P48051+P48549) (assay: GIRK1/2 thallium flux modulators, retest, confirmation, cell-based, HEK293 rmGlu8/hGIRK1/2, FluoZin-2 (AID 623911)). Conditions: HEK293 rmGlu8/hGIRK1/2, thallium flux FluoZin-2; actives lie on both sides; glutamate co-added at its EC20 level.
Chain of G protein-activated inward rectifier potassium channel 2 (Homo sapiens) + G protein-activated inward rectifier potassium channel 1 (Homo sapiens) (P48051 whole entry, looked up): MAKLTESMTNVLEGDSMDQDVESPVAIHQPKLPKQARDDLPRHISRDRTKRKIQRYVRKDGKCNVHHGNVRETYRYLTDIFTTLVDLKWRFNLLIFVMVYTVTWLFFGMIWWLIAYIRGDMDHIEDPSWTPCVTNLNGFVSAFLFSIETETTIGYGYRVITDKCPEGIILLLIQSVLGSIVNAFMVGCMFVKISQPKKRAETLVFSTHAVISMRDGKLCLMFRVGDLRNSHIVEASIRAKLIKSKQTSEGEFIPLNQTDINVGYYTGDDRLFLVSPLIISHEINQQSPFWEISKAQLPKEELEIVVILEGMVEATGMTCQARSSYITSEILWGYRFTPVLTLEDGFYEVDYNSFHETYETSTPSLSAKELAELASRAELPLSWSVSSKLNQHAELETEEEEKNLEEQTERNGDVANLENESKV
Chain of G protein-activated inward rectifier potassium channel 2 (Homo sapiens) + G protein-activated inward rectifier potassium channel 1 (Homo sapiens) (P48549 whole entry, looked up): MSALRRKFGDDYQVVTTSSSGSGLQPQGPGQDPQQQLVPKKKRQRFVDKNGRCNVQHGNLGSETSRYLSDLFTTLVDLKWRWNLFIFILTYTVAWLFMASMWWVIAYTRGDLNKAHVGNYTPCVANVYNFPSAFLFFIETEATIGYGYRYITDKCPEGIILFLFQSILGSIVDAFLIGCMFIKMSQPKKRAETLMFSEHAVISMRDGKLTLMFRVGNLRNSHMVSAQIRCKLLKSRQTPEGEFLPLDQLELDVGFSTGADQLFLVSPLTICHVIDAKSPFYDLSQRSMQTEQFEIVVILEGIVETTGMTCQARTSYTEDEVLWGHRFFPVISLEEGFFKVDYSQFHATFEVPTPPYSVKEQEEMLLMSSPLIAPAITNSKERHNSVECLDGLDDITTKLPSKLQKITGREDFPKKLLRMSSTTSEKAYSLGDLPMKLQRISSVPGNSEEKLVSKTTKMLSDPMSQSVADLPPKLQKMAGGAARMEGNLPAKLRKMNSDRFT

SMILES	manual score
COCCNC(=O)CN1C(=O)CSc2ncccc21	1 (active)
CC1(C)CC(=O)c2c(noc2-c2ccccc2)C1	0
O=C(Nc1nncs1)c1ccccc1NS(=O)(=O)c1cccs1	0
COC(=O)CSC1=NS(=O)(=O)c2ccccc21	-1 (active)
O=C(C1CCCN1S(=O)(=O)c1cccc2cccnc12)N1CCc2ccccc21 (configuration not stated)	0
O=C(NC(=S)N1CCN(Cc2ccc3c(c2)OCO3)CC1)c1ccc(Cl)cc1	1 (active)
C/C(=N\NC(=O)c1ccc(Cl)cc1)c1ccc(Br)s1	0.5
O=C(NNC(=O)c1cccnc1SCc1cccc([N+](=O)[O-])c1)c1cccnc1	0
COc1cc2c(cc1NC(=O)COc1ccccc1OC)oc1ccccc12	0
O=C(Nc1nc(=O)c2ccccc2s1)c1ccccc1	1 (active)
OC(CNCC1CCCO1)Cn1c2ccc(Br)cc2c2cc(Br)ccc21 (configuration not stated)	0
CCCCn1c(SC(C)C(N)=O)nc2cc(C(=O)OC)ccc2c1=O (configuration not stated)	0
Cc1cccc(/C=c2\s/c(=C\C(=O)C(C)(C)C)[nH]c2=O)c1	0
COc1ccc(Nc2nc(-c3cccc([N+](=O)[O-])c3)nc3ccccc23)cc1	0
COc1cc(/C=C2\S/C(=N/S(=O)(=O)c3ccc(C)cc3)NC2=O)c([N+](=O)[O-])cc1OC	0
O=C(NN=C1c2ccccc2-c2ccccc21)c1cccc(Br)c1	1 (active)
O=C(NC(=S)N1CCN(Cc2ccc3c(c2)OCO3)CC1)c1cccc(Br)c1	1 (active)
C=CCn1c(SCC(=O)Nc2sc(C)c(C)c2C(=O)OCC)nnc1-c1sc(N)nc1C	-1 (active)
COc1cccc(NC(=O)NC2(C(F)(F)F)Oc3ccccc3O2)c1	0
O=C(Nc1nnc(-c2ccccc2Cl)o1)c1ccc(S(=O)(=O)N2CCCCCC2)cc1	1 (active)
COc1ccc(C/C(C)=N/NC(=S)Nc2ccccc2)cc1	0
O=C(Nc1nnc(-c2ccc(Cl)cc2)o1)c1ccccc1Br	1 (active)
COc1ccc(NC(=S)SC)cc1OC	0

SMILES	manual score
COc1ccc(/C=N/NC(=O)c2nc(-c3ccccc3)cc(-c3ccccc3)n2)cc1	0
COc1ccc(OC)c(C2C(C(=O)c3cccs3)=C(O)C(=O)N2c2cc(C)on2)c1 (configuration not stated)	0
Cc1cccc(-n2c(-c3csc(C(C)C)c3)n[nH]c2=S)c1	0
O=C(COc1ccccc1)NC(=S)Nc1ccc2c3c(cccc13)CC2	0.5
O=C(Nc1ccc2oc(-c3ccncc3)nc2c1)c1c(F)c(F)c(F)c(F)c1F	0
CN(C)c1nc2n(c(=O)n1)C(C#N)CS2 (configuration not stated)	0
COc1ccccc1NC(=O)COc1ccc(C(F)(F)F)cc1[N+](=O)[O-]	0
CCCCCn1c(NCc2ccco2)nc2ccccc21	-1 (active)
Cc1ccc(CSc2nc3ccncc3[nH]2)cc1	0
O=c1c2c(nc3c(-c4ccccc4)c[nH]n13)CCCC2	0
CCOn1c(=O)c(-c2cccs2)[n+]([O-])c2ccccc21	3
O=C(CCN1C(=O)COc2ccccc21)NCCCN1CCc2ccccc2C1	0
CCN(CC)CCN(CC)Cc1ccccc1Br	-1 (active)
Cc1cccc(C)c1NC1=NC(=S)N(c2ccc(N(C)C)cc2)C1(C)C	0
CCOC(=O)c1sc2ncnc(NCc3ccco3)c2c1C	1 (active)
CCn1c(-c2ccc(-c3ccccc3)cc2)c[nH]c1=S	0
O=c1c2cc(N3CCOCC3)ccc2[nH]c(=S)n1Cc1ccc(Cl)cc1	0
CCOC(=O)C1=C(C)N=C2SCCC(=O)N2C1c1sccc1C (configuration not stated)	0
CCCCC(=O)N1CCCC(c2nc3c(nnn3Cc3cc(C)ccc3C)c(=O)[nH]2)C1 (configuration not stated)	0
CCCCCNc1nc(-c2ccccc2)cs1	0
CC(C)OCCCn1c(=S)[nH]c2cc3c(cc2c1=O)OCO3	1 (active)
CCC(/C=N/NC(=O)C1COc2ccccc2O1)CC (configuration not stated)	1 (active)
NC(=O)COc1ccc(C2c3c(oc4ccccc4c3=O)C(=O)N2CC2CCCO2)cc1 (configuration not stated)	0

SMILES	manual score
C=CCN(CC=C)C(=S)NC(=O)c1ccc(C)c(Br)c1	1 (active)
O=C(Nn1cnnc1)c1cc2cc(Br)ccc2oc1=O	0
Cc1ccc(OCC(=O)NC(=S)Nc2cccc(C)n2)cc1	0
Cc1ccc(Cl)cc1NC(=S)NCc1cccn1C	1 (active)
C=CCN1CCN(C(c2ccc(Cl)cc2)c2nnnn2CCc2ccc(OC)c(OC)c2)CC1 (configuration not stated)	-1 (active)
C#CC(CO)N(CCN(Cc1ccccc1)C(C#C)CO)Cc1ccccc1 (configuration not stated)	-1 (active)
COc1ccc(OCC(=O)NNC(=O)C(=O)Nc2ccc(C)cc2)cc1	1 (active)
CCCc1cc(-c2n[nH]c(=S)n2C(C)c2ccccc2)cs1 (configuration not stated)	0
CC1(C)NC(=O)N(CC(O)COc2ccc(-c3ccc(C#N)cc3)cc2)C1=O (configuration not stated)	0
O=C(NC(=S)Nc1nc2ccccc2s1)c1ccco1	1 (active)
O=C(CSc1nnnn1-c1cccc2c1CCCC2)NC1CCCC1	-0.5
COc1ccccc1NC(=O)c1ccc(S(=O)(=O)N2CCCC2)cc1	0
CC1CN(C2CC(C)(C)NC(C)(C)C2)CCC1=O (configuration not stated)	0
COc1ccc(NC(=O)NC(C)c2ccncc2)cc1OC (configuration not stated)	0
Cc1ccc(OCC(O)Cn2c(=N)n(CCN3CCCCC3)c3ccccc32)cc1 (configuration not stated)	-1 (active)
Cc1cc(-c2n[nH]c(=S)n2/N=C/c2ccc(Br)s2)n[nH]1	0
Cc1cccc(C(=O)N2CCC(Cc3ccccc3)CC2)c1[N+](=O)[O-]	-1 (active)
Cc1cccc(NC(=S)NNC(=O)c2sccc2C)c1	1 (active)
O=C(N/N=C/c1ccc([N+](=O)[O-])s1)c1cccc(Br)c1	0
COc1ccc(C(=O)NNC(=S)NC(=O)c2ccco2)cc1	1 (active)
CC1=NN(C(N)=S)C(=O)C1N=Nc1ccccc1C (configuration not stated)	1 (active)
